Data from paper PMC12136788.
Over roughly 24,000 sequences, “enrichment r” has its median near 0.99; the highest 2% begin near 3.7. For the sample, the highest values were picked, then their nearest neighbours and some sequences at random.

T1: UNK ZnF1-3 (human, UniProt Q9C0B0 31-174)
T1 sequence: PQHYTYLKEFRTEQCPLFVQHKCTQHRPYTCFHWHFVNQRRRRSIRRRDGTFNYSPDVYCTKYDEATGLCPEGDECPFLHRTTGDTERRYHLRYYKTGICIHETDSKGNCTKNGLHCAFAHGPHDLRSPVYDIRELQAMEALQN

B1: chr7:140404665:140404666:+_ENSG00000090266_ENST00000247866|hu_hu|hu_hu_hu_mus_False|8_88 (ssRNA)
RNA: GGGAGUUCUACAGUCCGACGAUCUGCUCCUACUCGUCCAGAGAGUUUACACCUUCAGUCCUCGUCAUCAGGAGGGAUUCCCAGUUCUUCAUCUGUCCACUGUGAAGGAUCUGGAUAUGAAAAGUGACCCAGCACCUCAUCCGACAACAGAGGAUUGAGCAUCA
B2: chr18:67804014:67804015:+_ENSMUSG00000024537_ENSMUST00000025418|mus_mus|motif|central (ssRNA)
RNA: GGGAGUUCUACAGUCCGACGAUCGCAAUCAGUAUAGAAAUAACCAAUCUUACACAUGUUCAGUGUAGAAAUAAUCAGAUCGGUUGCAAGCUGGCCAACAUUUCCAACGGAUACUGCUGGCAUCAGGAGUGUAAAGUUCGUUAGCAACAGAGGAUUGAGCAUCA
B3: chr4:140556289:140556290:+_ENSMUSG00000036622_ENSMUST00000037055|mus_mus|mus_mus_mus_hu_False|48_48 (ssRNA)
RNA: GGGAGUUCUACAGUCCGACGAUCGAUGGAGCUCACCAGGCCCCCUUUUGCCGUGCAGAACCCUGUGCGGGUCACCACUGCCAGGACACGGGGUCCCACAUAGGCCCGGGCCUGCAAGAUGAGGGUCCCGCAGAAGAGUGUGUGCAACAGAGGAUUGAGCAUCA
B4: 134094901_134095021_423_5pUTR_ENSG00000151502_ENST00000281187|human|control|control (ssRNA)
RNA: GGGAGUUCUACAGUCCGACGAUCCUCAUCGCACCGCCGGGCCGGGCGGGUCUCGGUAAGGACCGCUCCCUCGCACCGGGGCGCGGGCUGCCCUAGGUAAAGAAGGCCAGAGGGCCCGAUGCGCGAGCGCGCUCGGCCGCCGCGCAACAGAGGAUUGAGCAUCA
B5: chr14:63765801:63765802:-_ENSMUSG00000021273_ENSMUST00000054963|mus_mus|motif|central (ssRNA)
RNA: GGGAGUUCUACAGUCCGACGAUCCUGCUUGGUUUUGCUUGAUGAUGGGUCUGAGUUGGGGAUCCGGUGAUAAAUCUCUUCGGUGUACUGGUAUAUGAUAGCUUUGACGGCAGGCAUGUUGGUGGCAUCCAUCAUGAGGGUGACCAACAGAGGAUUGAGCAUCA
B6: 46153067_46153187_242_5pUTR_ENSG00000159596_ENST00000372025|human|control|control (ssRNA)
RNA: GGGAGUUCUACAGUCCGACGAUCGAUAAAACUGAAGACAUGUAGUAGGAGAUCUCAGGGGCCCACGCCGGCCAGUCCCUCCAAUCCUCCGGAUUCUAGGUAGUCUAGCUUCCUGGUUGCCAGCCAUUACACGGUUUAGCUUUCCAACAGAGGAUUGAGCAUCA
B7: chr7:54825262:54825263:-_ENSG00000132432_ENST00000352861|hu_hu|hu_hu_hu_mus_False|48_58 (ssRNA)
RNA: GGGAGUUCUACAGUCCGACGAUCCUGCCGGCUGGGCUCCACAAACUGCAUUACCUGAUCCAUGUUUGUUGGAUGGCACACCUAAAAUGCCAGGGACCGUAGCUCAGGAGAGAACCGAGCCCAACGGAACCGGAAGCUGGCAACCAACAGAGGAUUGAGCAUCA
B8: chr2:48026839:48026840:+_ENSG00000116062_ENST00000540021|hu_hu|hu_hu_hu_mus_False|1_48 (ssRNA)
RNA: GGGAGUUCUACAGUCCGACGAUCAUAGUGAGCCACUAGCGUCCUAAAUCUGGAACAGUGGCGGUCAUCCGAAAACUGGCCGAUGAAAAACUUUCCCAGUGAAGUGUCCACAAAGCAAACACCAUACACACGAGUGUGGCCAGACAACAGAGGAUUGAGCAUCA
B9: 62642993_62643113_3073_3pUTR_ENSMUSG00000032244_ENSMUST00000034775|mouse|control|control (ssRNA)
RNA: GGGAGUUCUACAGUCCGACGAUCCAUAUGUGUCCUCAUUCCUUUUCAUCUUACACCUAAUUAGGGAGACACCAAUGCCCUAUGGAAAGGCAGUUUCCAAUUUUUAAAGAUACAACACACAAGGACAGGGCUAGAAAAGGACGACAACAGAGGAUUGAGCAUCA
B10: 243667512_243667632_2619_3pUTR_ENSG00000117020_ENST00000366539|human|control|control (ssRNA)
RNA: GGGAGUUCUACAGUCCGACGAUCUUCUCAUCACUAAAAAAUAAAUACUACUGCAAUAUAAACAAAAUCAUAAAAGGACAUUCAAAGUUUCAACAUCUGAGAAAAAGCUAAUUCACGUAGAACUGAAAGUAAAAAAUUAAAUAACAACAGAGGAUUGAGCAUCA
B11: chr11:21040623:21040624:+_ENSMUSG00000020134_ENSMUST00000093290|mus_mus|motif|central (ssRNA)
RNA: GGGAGUUCUACAGUCCGACGAUCAAUGUGCACGGUGCUAGGCUUCACCCCAUUUGCCUUAGGUCUUUUAAACAAAGCAAACCGGCUUUUCCUCCUUCCUCUAUCACCGUUUGGGAGAGAUCCAUUAUAUCCUAAGACAAUGAGCAACAGAGGAUUGAGCAUCA
B12: 120959283_120959403_3001_3pUTR_ENSG00000154114_ENST00000422003|human|control|control (ssRNA)
RNA: GGGAGUUCUACAGUCCGACGAUCUGAAGAAUUUACAAGUCACCUAAAAAUUUCAUAAAAAAAUUAAAUUUGUAGGAGGGGUAGAAUUAUGUAACAAAGGUCAAAAGGUCAAAUGCAAUCAGAUAAUAACUGCAUUCUUUGAAACAACAGAGGAUUGAGCAUCA
B13: chr5:135513207:135513208:+_ENSG00000113658_ENST00000545279|hu_hu|FALSE|FALSE (ssRNA)
RNA: GGGAGUUCUACAGUCCGACGAUCAAUGUAAGCUCACAGUAUCUGUACUCAAAGUUUCUCUAAAAUUAAAACAAGUCCACUAACAAUAUAAUUGAAAAGAAUACUUCUGCAUUAUGAAACAGAAGAUAUGGGGUUCAGAGGGGACAACAGAGGAUUGAGCAUCA
B14: chr8:42881778:42881779:+_ENSG00000168172_ENST00000307602|hu_hu|FALSE|FALSE (ssRNA)
RNA: GGGAGUUCUACAGUCCGACGAUCCUGAAGUUAGGGGCAAUCUGCAGGUUUGUGUUUCAGGAGGCAGGCAAACCAAAGGUAAGAACAUCUUCUGAUUAACUGUAAGAUGGGAUAAUUUUUAUGAAUACAACUUCAGAAAGCAUCCAACAGAGGAUUGAGCAUCA
B15: 58873449_58873569_2464_3pUTR_ENSMUSG00000025092_ENSMUST00000066285|mouse|control|control (ssRNA)
RNA: GGGAGUUCUACAGUCCGACGAUCAUCCAAGAUCAUUUUAAAAGACCUCCAAUGAAUGUUUCCCCCACCCUACCCUGCCCCCGGCACAGAGUGGGCGUCCUAAGCCUUCCCUUUCAGAGCCCUCUUCCAAGCAGGCUGCACCCACAACAGAGGAUUGAGCAUCA
B16: chr10:115881139:115881140:-_ENSG00000165813_ENST00000369287|hu_hu|FALSE|FALSE (ssRNA)
RNA: GGGAGUUCUACAGUCCGACGAUCAUAAAAAUAUUUUCACCAGGGUAGCAUAUAUAACAACAUUUACAUUAUUAAGGAUUCUAUUUUUUUCUUUUACUGAUAAAUCUUGGUUUAAAUUUGCAUGUAACAAUUUUUAGAAAAUAACAACAGAGGAUUGAGCAUCA
B17: chr1:109605286:109605287:-_ENSG00000197780_ENST00000461096|hu_mus|hu_hu_hu_mus_True|88_108 (ssRNA)
RNA: GGGAGUUCUACAGUCCGACGAUCAAGAACAAUAACAACAUUCAGUAUACUUAAAUCAUGCAAUUAUCCUUAUUAUAAGCUAAGCAGAAUAAUAAUUUAAUACCGUAAGUGAACUACACACAAAGCCUGAACCGCGAAAAUGGUCAACAGAGGAUUGAGCAUCA
B18: 133975328_133975448_5492_3pUTR_ENSG00000205060_ENST00000378509|human|control|control (ssRNA)
RNA: GGGAGUUCUACAGUCCGACGAUCUCUCCCAUUCCAGCUUGGUACACACUGAACACAUUUGAGGCUUAUGACUGGUUCUUUUACUUACAAAUAUUGUUUAGACACAUUUUCAAAUGUCACACCAAUCAAUAAUAAUAAGGAAUGCAACAGAGGAUUGAGCAUCA

Each binder was assayed against T1, UNK ZnF1-3 (assay: nsRBNS (natural sequence RNA bind-n-seq); RBNS binding buffer (assumed for nsRBNS): 25 mM Tris pH 7.5, 150 mM KCl, 3 mM MgCl2, 0.01% Triton X-100, 500 ug/ml BSA, 20 U/ml SUPERase-In, 4 C; UNK is unkempt and MSI1 is Musashi-1; names of the RNAs are library labels; protein concentration not given here; high values mean tight binding).

**Q.** Which binding signal does the source give for B1 here?
**A.** The binding signal was 1.36 enrichment R.

**Q.** B2 was tested. Which binding signal did it give?
**A.** The binding signal was 0.794 enrichment R.

**Q.** For B3, which binding signal is on record?
**A.** The binding signal was 0.98 enrichment R.

**Q.** Which binding signal does the source give for B4 here?
**A.** The binding signal was 0.289 enrichment R.

**Q.** Which binding signal does the source give for B5 here?
**A.** The binding signal was 1.69 enrichment R.

**Q.** For B6, which binding signal is on record?
**A.** Its binding signal is 0.934 enrichment R.

**Q.** Which binding signal does the source give for B7 here?
**A.** Its binding signal is 1.16 enrichment R.

**Q.** With B8 as the binder, how does the binding signal read?
**A.** Its binding signal is 1.03 enrichment R.

**Q.** With B9 as the binder, how does the binding signal read?
**A.** Its binding signal is 1.66 enrichment R.

**Q.** B10 was tested. Which binding signal did it give?
**A.** Its binding signal is 5.18 enrichment R.

**Q.** B11 was tested. Which binding signal did it give?
**A.** Its binding signal is 0.75 enrichment R.

**Q.** How did the binding signal turn out when B12 was run?
**A.** The binding signal was 4.1 enrichment R.

**Q.** For B13, which binding signal is on record?
**A.** The binding signal was 1.67 enrichment R.

**Q.** B14 was tested. Which binding signal did it give?
**A.** Its binding signal is 3.56 enrichment R.

**Q.** For B15, which binding signal is on record?
**A.** Its binding signal is 5.4 enrichment R.

**Q.** With B16 as the binder, how does the binding signal read?
**A.** The binding signal was 3.75 enrichment R.

**Q.** For B17, which binding signal is on record?
**A.** The binding signal was 0.813 enrichment R.

**Q.** For B18, which binding signal is on record?
**A.** Its binding signal is 1.3 enrichment R.
